Out of some 330,000 compounds screened, about 1,900 (0.58%) were called active. Roughly 4% stayed inconclusive and do not appear here. Only a sample is shown. Results with a measured potency or affinity are listed apart. Unmarked numbers belong to inactive results. Rule as the data show it: inconclusive = inhibition above about 70% without an active follow-up result; inactive = below that.

A short description of the assay: M. tuberculosis growth inhibition, HTS (AID 449762).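 Also: bacterial growth assessed after seven days of incubation.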 The settings on record: M. tuberculosis H37Rv growth inhibition, 7H9 media; at 25 µM; active compounds read high.
What is called inhibition is the relative decrease from the control value, in per cent. Turning to `Nc1c2c(nc3sc4c(c13)CCCC4)CCCCCC2`, the inhibition was 11.9%.

Take `Nc1nc2sc3c(c2c(=O)s1)CCCC3`: the inhibition is -5.9%.

Turning to `COCCn1nnnc1C(c1ccccc1)N1CCN(Cc2ccc3c(c2)OCO3)CC1` (stereo not drawn), the inhibition is 5.3%.

On to `CCN1CCN(C(c2ccccc2)c2nnnn2Cc2ccc3c(c2)OCO3)CC1` (stereo not drawn), for which the inhibition is -1.8%.

Turning to `Cc1cc(C(=O)CSc2nnc(-c3ccco3)o2)c(C)n1C`, the inhibition was 0.77%.

With `COc1ccc(N2CCN(C(=O)CSc3nc(C)cs3)CC2)cc1`, the inhibition is 13.4%.

Consider `COCC(C)n1c(SCC(=O)Nc2oc(C)c3c(C)n[nH]c(=O)c23)nc2ccccc2c1=O` (stereo not drawn), for which the inhibition was 1.83%.

Regarding `COc1cccc2cc(C(=O)N(C)C3CCN(C)CC3)c(=O)oc12`, the inhibition was 2.2%.

Regarding `CSc1ccc(NC(=O)Nc2cccn(Cc3ccccc3F)c2=O)cc1`, the inhibition was 0.76%.

With `CCOc1ccc(NC(=O)Nc2cccn(Cc3ccccc3)c2=O)cc1`, the inhibition was 11.4%.

On to `Cc1nnc(SCCC(=O)Nc2ccc(F)cc2)s1`, for which the inhibition was 58.3%.

On to `Cc1ccc(NC(=O)c2ccccc2NC(=O)c2cccnc2)cc1`, for which the inhibition was 11.1%.

Turning to `O=C(NNC(=S)Nc1ccccc1Cl)c1ccccc1`, the inhibition is -3.72%.

For the compound `CCn1cc(C(=O)NCC(C)C)c(=O)c2cc(F)c(N3CCN(C(=O)c4ccco4)CC3)cc21`, the inhibition was 0.58%.

For `CCn1cc(C(=O)NC(C)C)c(=O)c2cc(F)c(N3CCN(C(=O)c4ccco4)CC3)cc21`, the inhibition was 19.2%.

Take `Cc1cc(C)nc(-n2nc(C)cc2NC(=O)c2ccc(S(=O)(=O)N3CCOCC3)cc2)n1`: the inhibition was 9.62%.

As for `Cc1nn(C)c(C)c1/C=C(/C(=O)C(C)(C)C)n1cncn1`, the inhibition is -1.56%.

In the case of `CC(=O)N/C(=C\c1cccc([N+](=O)[O-])c1)C(=O)NC(C)C`, the inhibition was -0.52%.

With `Cc1c(Oc2ccc(C(F)(F)F)cc2[N+](=O)[O-])ccc2c3c(c(=O)oc12)CCC3`, the inhibition is -1.9%.

Turning to `CCOc1ccc(N2C(=O)CC(NCC#N)C2=O)cc1` (stereo not drawn), the inhibition is 0.53%.

As for `COc1ccc(/C=C2/Sc3ccc(C(=O)NCCCN4CCOCC4)cc3NC2=O)cc1OC`, the inhibition is -4.7%.

For `O=C1Nc2cc(C(=O)NCCCN3CCOCC3)ccc2S/C1=C/c1ccccc1F`, the inhibition was 16.4%.

Take `COc1ccc(OC)c(-c2cc(C(=O)NC3CCCC3)c3ccccc3n2)c1`: the inhibition was -8.38%.

`Cc1c(Cl)ccc2c(C(=O)O)cc(-c3ccccc3)nc12`: the inhibition is 0.17%.

As for `CC1CCc2cc(F)ccc2N1C(=O)c1cccs1` (stereo not drawn), the inhibition was 1.29%.

Regarding `CC(C)(C)c1cc(N2CCOCC2)n2ncc(-c3ccccc3)c2n1`, the inhibition is 3.06%.

Regarding `Cc1nccn1-c1cc(C(C)(C)C)nc2c(-c3ccccc3)cnn12`, the inhibition was -1.52%.

As to `CCCCNC(=O)C1=C(N)C(C(=O)Nc2ccc(C)c(S(=O)(=O)N3CCCCC3)c2)SC1=Nc1ccc(C)cc1C` (stereo not drawn), the inhibition is -11.1%.

For the compound `O=C(CCc1nc(-c2ccccc2Cl)no1)NC1CCCC1`, the inhibition is -5.48%.

In the case of `COc1ccc(-c2cc(-c3ccccc3)c(C#N)c(S(C)(=O)=O)n2)cc1`, the inhibition was 8.53%.

On to `CS(=O)c1nc(-c2ccc(Br)cc2)cc(-c2ccccc2)c1C#N` (stereo not drawn), for which the inhibition is 65%.

Take `CC1(C)Cc2nc3nc(SCC(=O)NCCc4ccccc4)n(-c4ccccc4)c(=O)c3cc2CO1`: the inhibition was -2.48%.

Take `S=C(Nc1cccc(Cl)c1)N1CCOCC1`: the inhibition is -10.2%.

Regarding `CCc1ccc2[nH]c(=O)c(CN(CCCN3CCOCC3)C(=O)Nc3ccccc3)cc2c1`, the inhibition was 4.92%.

On to `Cc1ccc2[nH]c(=O)c(CN(CCCN3CCOCC3)C(=O)Nc3cccc(Cl)c3)cc2c1`, for which the inhibition is 10.9%.

In the case of `C=CC[C@@H](CC(=O)N[C@H](CO)Cc1ccccc1)C(=O)N[C@@H](C)COC(=O)[C@@H](CC=C)Cc1ccc(F)cc1`, the inhibition was 3.8%.

With `COc1ccccc1N1CCN(CCCCOc2ccc(F)cc2)CC1`, the inhibition was -1.86%.

As for `Clc1cccc(OCCCCN2CCCCC2)c1`, the inhibition is 0.99%.

As for `COC(=O)c1ccc(-c2n[nH]c(=O)c3ccccc23)cc1`, the inhibition is -2.05%.

As for `NC(=O)c1ccc(-c2ncc(-c3ccccc3)o2)cc1`, the inhibition was 51.1%.

For the compound `CCN1C(=O)[C@H]2[C@@H](c3ccc(-c4ccc(C(C)=O)cc4)cc3)N3CCCC[C@@]3(C(=O)OC)[C@H]2C1=O`, the inhibition is -6.49%.

Take `CCCCN1C(=N)N([C@@H](CCC)CN2CCC[C@H]2CN2C(N)=NC[C@H]2C(C)C)C[C@H]1[C@H](C)CC`: the inhibition is 1.37%.

In the case of `O=C(Cc1ccccc1)c1nc2ccccc2s1`, the inhibition was -3.11%.

Take `Cc1cc(C)cc(OCC(=O)OCC(=O)c2cc(C)n(C3CC3)c2C)c1`: the inhibition is 54.3%.

In the case of `Cc1cc(C(=O)COC(=O)COc2ccc(C#N)cc2)c(C)n1C1CC1`, the inhibition is 3.67%.

As to `CC(=O)NC(Cc1c[nH]c2ccccc12)C(=O)Nc1ccc2c(c1)OCO2` (stereo not drawn), the inhibition is -2.05%.

For `C/C(=N/OC(=O)c1c(-c2ccccc2Cl)noc1C)c1cnccn1`, the inhibition was 3.98%.

In the case of `COc1ccc(CN2CCNC(=O)C2CC(=O)N(C)Cc2cc(C)no2)cc1OC` (stereo not drawn), the inhibition was -7.74%.

On to `COC(=O)Cc1cc(=O)[nH]c(Nc2nc3ccccc3o2)n1`, for which the inhibition is 29.9%.

Take `CCOC(=O)Cc1cc(=O)[nH]c(Nc2nc3ccccc3o2)n1`: the inhibition was -2.99%.

As to `C/C(Sc1nnc(Cc2ccccc2)o1)=C(/O)c1ccccc1`, the inhibition is -0.32%.

As to `S=C1NCCOCCOCCOCCOCCNC(=S)NCCOCCOCCOCCOCCN1`, the inhibition was -3.9%.

Take `Cc1ccc(SC/C(O)=C(\C#N)c2nc3ccccc3s2)cc1`: the inhibition is 1.37%.

Consider `N#C/C(=C(/O)COc1ccccc1)c1nc2ccccc2s1`, for which the inhibition is 56.1%.

As for `O=C(O)CCc1nc(-c2ccccc2)c(-c2ccccc2)o1`, the inhibition was 6.1%.

`O=C(CCc1nc(-c2ccccc2)c(-c2ccccc2)o1)OCc1ccc(Br)cc1`: the inhibition was 70.2%.

On to `O=C(Nc1nc2ccc(S(=O)(=O)N3CCCC3)cc2s1)c1ccco1`, for which the inhibition was -2.95%.

For the compound `COc1ccccc1-n1c(/C=C/c2ccccn2)nc2ccccc2c1=O`, the inhibition is -5.93%.

Regarding `CC(C)N(C(=S)Nc1cc(S(=O)(=O)N2CCOCC2)ccc1Cl)c1ccccc1`, the inhibition is -5.84%.

In the case of `Cc1cc(NC(=O)c2cc(-c3cccs3)nc3ccccc23)no1`, the inhibition was -0.3%.

For `NNC(=O)c1cc(-c2cccs2)nc2ccccc12`, the inhibition is 9.4%.

In the case of `CC(C)N(C1=N/C(=C\c2ccco2)C(=O)N1c1ccccc1)C(C)C`, the inhibition was -0.07%.

Consider `Cc1noc(C(F)(F)F)c1C(=O)NNC(=O)c1cccc(C(F)(F)F)c1`, for which the inhibition is 3.93%.

As to `CCOC(=O)C1C(=O)NC(SCC(=O)Nc2nccs2)=C(C#N)C1c1ccccc1OCC` (stereo not drawn), the inhibition was 55.1%.

On to `CC1CCCCN1CCNC(=O)C1CCCN(S(=O)(=O)c2cccc3nsnc23)C1` (stereo not drawn), for which the inhibition was 3.33%.

`CN(C)c1nc(NCc2ccccc2)nc(N/N=C/c2ccc(Br)cc2)n1`: the inhibition is 3.27%.

`CN(C)c1nc(NCc2ccccc2)nc(N/N=C/c2ccc(Cl)cc2Cl)n1`: the inhibition is 9.37%.

On to `COc1ccc(N2CC(C(=O)O)CC2=O)cc1` (stereo not drawn), for which the inhibition was -12.1%.

As for `CCC(=NCc1ccccc1)c1c(C(F)(F)F)[nH]n(-c2nc3ccccc3s2)c1=O`, the inhibition was -0.69%.

Regarding `COc1ccc(CN=C(C)c2c(C(F)(F)F)[nH]n(-c3nc4ccccc4s3)c2=O)cc1`, the inhibition is -13.3%.

In the case of `COc1ccccc1NC(=O)CSc1nn2c(=O)c(C)nnc2s1`, the inhibition is -20.7%.

Regarding `Cc1cc(C)nc(SCCCNCc2c(F)cccc2Cl)n1`, the inhibition is 0.32%.

For the compound `Cc1ccc(-n2c(C)nc3ccsc3c2=O)cc1`, the inhibition was 9.48%.

With `Cc1ccc(-n2c(Cl)c(Cl)[nH]c(=O)c2=O)cc1`, the inhibition was -6.67%.

Regarding `Cc1noc(C)c1COc1ccccc1C(=O)N1CCN(S(=O)(=O)c2ccccc2C(F)(F)F)CC1`, the inhibition is -1.24%.

Turning to `COC(=O)c1cccc(NC(=O)Cc2ccccc2[N+](=O)[O-])c1C`, the inhibition was 2.19%.

Regarding `OC(Cn1cncn1)c1ccc(Cl)cc1` (stereo not drawn), the inhibition was -4.52%.

As to `Cc1ccc(CNC(=O)NC23CC4CC(CC(C4)C2)C3)cc1`, the inhibition is 7.32%.

With `O=C(NCc1ccccc1)NC12CC3CC(CC(C3)C1)C2`, the inhibition was -2.17%.

With `Cc1noc(C)c1COc1ccc(C(=O)OCC(N)=O)cc1`, the inhibition was 12.9%.

In the case of `Cc1noc(C)c1COc1ccc(C(=O)OCC(=O)NC2CCCCC2C)cc1` (stereo not drawn), the inhibition was 48.8%.

Take `Cc1ccc(N2CC(C(=O)NC3=NCCS3)CC2=O)cc1` (stereo not drawn): the inhibition was 4.82%.

For the compound `COc1ccc(-c2cc(=Nc3c(C)n(C)n(-c4ccccc4)c3=O)c3ccccc3o2)cc1`, the inhibition was 35.5%.

As to `CCc1ccc2oc(-c3ccc(OC)cc3)cc(=Nc3cccc(C(=O)O)c3)c2c1`, the inhibition is 39.4%.

As for `CNC(=O)c1cnn(-c2nc(-c3ccc(OC)cc3)cs2)c1C(F)(F)F`, the inhibition is 9.09%.

Turning to `CCN1CCc2c(OCC(=O)Nc3ccccc3)cccc2C1=O`, the inhibition is -8.51%.

As for `COc1cccc(-c2cc(C(F)(F)F)nc(N3CCC(C)CC3)n2)c1`, the inhibition is 2.81%.

Consider `O=C(COC(=O)C1=COCCO1)Nc1ccccc1`, for which the inhibition is 65.9%.

Take `O=C(COC(=O)C1=COCCO1)NCc1ccc(F)cc1`: the inhibition was 5.31%.

For `COc1ccc(CNC(=O)COC(=O)C2=COCCO2)cc1`, the inhibition is 12.1%.

For the compound `CC(=O)c1cccc(NC(=O)COC(=O)C2=COCCO2)c1`, the inhibition is -0.86%.

On to `CCCCN1C(=N)N([C@@H](C)CN2CCC[C@H]2CN2C(N)=NC[C@@H]2Cc2ccccc2)C[C@H]1Cc1ccccc1`, for which the inhibition is 67.2%.

With `CCCCN1C(=N)N([C@@H](CCC)CN2CCC[C@H]2CN2C(N)=NC[C@@H]2Cc2ccccc2)C[C@H]1[C@H](C)CC`, the inhibition is 4.76%.
